From PubChem BioAssay (EPA / NIEHS)
Records with an inconclusive call do not appear. Activity calls are given as the source filed them. How the source made its calls, unless noted: active means hit-call score of the fitted dose curve at least 0.9, where 1 is the maximum; inactive means score below 0.9.

Columns and labels:
[1] = ATG_XTT_Cytotoxicity: Cytotoxicity Assessment in the Attagene TRANS-FACTORIAL HepG2 Assay (AID 2283584; active means hit-call score of the fitted dose curve at least 0.9, where 1 is the maximum)
Procedure, shortened: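 Cells: human HepG2, transiently transfected with MRTU reporter constructs. Exposure 24 h. Readout: XTT, cell number. Baseline/neg ctrl DMSO; loss-of-signal scored.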

[2] = target: Cellular tumor antigen p53 (Homo sapiens) (UniProt P04637); test: TOX21_p53_BLA_p2_ratio: Tox21 HCT-116 p53 Agonism Beta-lactamase Assay, Ratio, Phase 2 (AID 2283592; active means hit-call score of the fitted dose curve at least 0.9, where 1 is the maximum)
Sequence of Cellular tumor antigen p53 (Homo sapiens) (P04637 whole entry, looked up): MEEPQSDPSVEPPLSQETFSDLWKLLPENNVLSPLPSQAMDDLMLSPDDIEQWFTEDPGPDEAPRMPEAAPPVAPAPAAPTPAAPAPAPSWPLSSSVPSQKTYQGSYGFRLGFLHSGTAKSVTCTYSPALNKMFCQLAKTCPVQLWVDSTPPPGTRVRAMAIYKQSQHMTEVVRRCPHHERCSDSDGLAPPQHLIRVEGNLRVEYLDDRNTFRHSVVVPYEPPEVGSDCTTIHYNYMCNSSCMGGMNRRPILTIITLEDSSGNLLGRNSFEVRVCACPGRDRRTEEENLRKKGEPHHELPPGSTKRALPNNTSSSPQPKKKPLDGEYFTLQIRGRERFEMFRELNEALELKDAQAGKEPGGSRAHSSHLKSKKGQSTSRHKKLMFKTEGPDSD
Procedure, shortened: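 HCT116 p53-bla; 4000 cells/well; 5 h pre-incubation; cpd in DMSO, 217-fold dilution; 16 h 37C/5% CO2; CCF4-AM 2 h RT; Ex 405, Em 460/530 ratio; DMSO = baseline; positive fitting direction.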

[3] = read-out: solute carrier (SLC22A1), SLC22A1 (gene 6580); test: LTEA_HepaRG_SLC22A1: Life Technologies and Expression Analysis (LTEA) Assay for solute carrier (SLC22A1) using HepaRG (AID 2283524); details: mRNA level, 48 h; actives raise or lower the signal
Procedure, shortened: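 Differentiated human HepaRG cells in serum-free induction medium, exposed 48 h in duplicate to 8-point half-log series from 100 µM top in 0.5% DMSO. SLC22A1 mRNA by TaqMan qRT-PCR normalized to ACTB, GAPDH, POLR2A; bidirectional fit versus DMSO.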

[4] = read-out: Pyruvate Dehydrogenase Kinase 4 (PDK4), PDK4 (gene 5166); test: LTEA_HepaRG_PDK4: Life Technologies and Expression Analysis (LTEA) Assay for Pyruvate Dehydrogenase Kinase 4 (PDK4) using HepaRG (AID 2283525); details: mRNA level, 48 h; actives raise or lower the signal
Procedure, shortened: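 HepaRG cells plated 48 h, then switched to serum-free induction medium and exposed in duplicate for 48 h to 8 half-log concentrations from 100 uM in 0.5% DMSO. PDK4 mRNA measured by qRT-PCR, normalized to ACTB, GAPDH and POLR2A; bidirectional fit versus DMSO.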

[5] = read-out: Nuclear factor erythroid 2-related factor 2 (Homo sapiens) (UniProt Q16236); test: LTEA_HepaRG_NFE2L2: Life Technologies and Expression Analysis (LTEA) Assay for Nuclear factor erythroid 2-related factor 2 (NFE2L2) Transcription Factor using HepaRG (AID 2283527); details: mRNA level, 48 h; actives raise or lower the signal
Procedure, shortened: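 Differentiated human HepaRG cells, serum-free induction medium, exposed 48 h in duplicate to eight half-log concentrations up to 100 uM in 0.5% DMSO. NFE2L2 mRNA by Fluidigm TaqMan qRT-PCR, normalised to ACTB, GAPDH, POLR2A; bidirectional change versus DMSO.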

[6] = read-out: Signal transducer and activator of transcription 3 (Homo sapiens) (UniProt P40763); test: LTEA_HepaRG_STAT3: Life Technologies and Expression Analysis (LTEA) Assay for Signal transducer and activator of transcription (STAT3) using HepaRG (AID 2283529); details: mRNA level, 48 h; actives raise or lower the signal
Procedure, shortened: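 Differentiated HepaRG cells, serum-free induction medium, dosed 48 h in duplicate, 8 half-log concentrations from 100 uM in 0.5% DMSO. STAT3 mRNA by qRT-PCR, normalised to ACTB, GAPDH, POLR2A; bidirectional fit versus DMSO.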

[7] = read-out: solute carrier (SLCO1B1), SLCO1B1 (gene 10599); test: LTEA_HepaRG_SLCO1B1: Life Technologies and Expression Analysis (LTEA) Assay for solute carrier (SLCO1B1) using HepaRG (AID 2283530); details: mRNA level, 48 h; actives raise or lower the signal
Procedure, shortened: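 HepaRG, serum-free induction medium, 48 h dosing, 8-pt half-log from 100 uM, 0.5% DMSO vehicle, duplicates. Readout: SLCO1B1 mRNA, qRT-PCR, ACTB/GAPDH/POLR2A normalization; up or down fit vs DMSO.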

[8] = read-out: sulfotransferase 2A1 (SULT2A1), SULT2A1 (gene 6822); test: LTEA_HepaRG_SULT2A1: Life Technologies and Expression Analysis (LTEA) Assay for sulfotransferase 2A1 (SULT2A1) using HepaRG (AID 2283531); details: mRNA level, 48 h; actives raise or lower the signal
Procedure, shortened: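 Transcript levels of SULT2A1, quantified by qRT-PCR and normalized to three housekeeping genes, serve as the readout. Human HepaRG cultures receive test chemicals for 48 h at up to 100 uM in half-log steps, with 0.5% DMSO vehicle.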

[9] = read-out: Transforming Growth Factor (TGFA), TGFA (gene 7039); test: LTEA_HepaRG_TGFA: Life Technologies and Expression Analysis (LTEA) Assay for Transforming Growth Factor (TGFA) using HepaRG (AID 2283532); details: mRNA level, 48 h; actives raise or lower the signal
Procedure, shortened: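 Differentiated HepaRG cells exposed 48 hours in serum-free induction medium, 0.5% DMSO vehicle, 8-point half-log series from 100 uM, in duplicate. TGFA mRNA by TaqMan qRT-PCR, normalised to ACTB, GAPDH, POLR2A; bidirectional fit versus DMSO.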

[10] = read-out: Transforming Growth Factor (TGFB1), TGFB1 (gene 7040); test: LTEA_HepaRG_TGFB1: Life Technologies and Expression Analysis (LTEA) Assay for Transforming Growth Factor (TGFB1) Transporter using HepaRG (AID 2283533); details: mRNA level, 48 h; actives raise or lower the signal
Procedure, shortened: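 HepaRG, 48 h post-plating, switched to serum-free induction medium; chemicals 100 uM top, half-log, 8 pts, 0.5% DMSO, dup; 48 h exposure; RNA → Fluidigm TaqMan qRT-PCR; norm ACTB/GAPDH/POLR2A; bidirectional fit vs DMSO.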

TIMP1, TIMP1 (gene 7076) = test: LTEA_HepaRG_TIMP1: Life Technologies and Expression Analysis (LTEA) Assay for TIMP1 using HepaRG (AID 2283534); details: mRNA level, 48 h; actives raise or lower the signal;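 further: TaqMan qRT-PCR signal normalized to ACTB GAPDH and POLR2A housekeeping genes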
Procedure, shortened: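 Readout is TIMP1 mRNA level measured by qRT-PCR and normalized to three housekeeping genes. Human HepaRG cells were treated for 48 h in duplicate at eight concentrations up to 100 uM (0.5% DMSO); gain or loss fitted against DMSO.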

[11] = read-out: Tumor necrosis factor receptor 1 (TNFRSF1A), TNFRSF1A (gene 7132); test: LTEA_HepaRG_TNFRSF1A: Life Technologies and Expression Analysis (LTEA) Assay for Tumor necrosis factor receptor 1 (TNFRSF1A) using HepaRG (AID 2283535); details: mRNA level, 48 h; actives raise or lower the signal
Procedure, shortened: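 Read-out is TNFRSF1A transcript level by TaqMan qRT-PCR, normalized to three housekeeping genes, scored as gain or loss of signal versus 0.5% DMSO. Human HepaRG cells received test chemicals for 48 h at up to 100 uM (half-log series).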

[12] = read-out: Thyroid Hormone Responsive (THRSP), THRSP (gene 7069); test: LTEA_HepaRG_THRSP: Life Technologies and Expression Analysis (LTEA) Assay for Thyroid Hormone Responsive (THRSP) using HepaRG (AID 2283536); details: mRNA level, 48 h; actives raise or lower the signal
Procedure, shortened: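 Differentiated HepaRG cells treated 48 h in serum-free induction medium with 8 half-log concentrations up to 100 uM (0.5% DMSO), duplicates. THRSP mRNA by TaqMan qRT-PCR normalised to ACTB, GAPDH, POLR2A; bidirectional fit versus DMSO.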

[13] = read-out: UDP glucuronosyltransferase (UGT1A1), UGT1A1 (gene 54658); test: LTEA_HepaRG_UGT1A1: Life Technologies and Expression Analysis (LTEA) Assay for UDP glucuronosyltransferase (UGT1A1) using HepaRG (AID 2283538); details: mRNA level, 48 h; actives raise or lower the signal
Procedure, shortened: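 Readout is UGT1A1 transcript level by qRT-PCR, normalized to three housekeeping genes, after 48 h chemical treatment of HepaRG cells. Concentrations ran from 100 uM down in half-log steps with 0.5% DMSO, and gain or loss relative to DMSO was fitted.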

[14] = read-out: UDP glucuronosyltransferase (UGT1A6), UGT1A6 (gene 54578); test: LTEA_HepaRG_UGT1A6: Life Technologies and Expression Analysis (LTEA) Assay for UDP glucuronosyltransferase (UGT1A6) using HepaRG (AID 2283539); details: mRNA level, 48 h; actives raise or lower the signal
Procedure, shortened: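 HepaRG, 48 h post-plating switch to serum-free induction medium; chemical 48 h, 100 uM top, half-log x8, duplicate, 0.5% DMSO. Phenobarbital 1mM induction control. UGT1A6 mRNA by TaqMan qRT-PCR; gain/loss fit vs DMSO.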

[15] = read-out: X-box binding protein 1 (XBP1), XBP1 (gene 7494); test: LTEA_HepaRG_XBP1: Life Technologies and Expression Analysis (LTEA) Assay for X-box binding protein 1 (XBP1) using HepaRG (AID 2283540); details: mRNA level, 48 h; actives raise or lower the signal
Procedure, shortened: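 Transcript levels of XBP1, measured by qRT-PCR and normalised to three housekeeping genes, were fitted bidirectionally relative to 0.5% DMSO controls. Human HepaRG cells received eight-point half-log dilutions from 100 uM for 48 h.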

[16] = LTEA_HepaRG_LDH_cytotoxicity: Cytotoxicity Assessment in the Life Technologies and Expression Analysis (LTEA) Assay (AID 2283563; active means hit-call score of the fitted dose curve at least 0.9, where 1 is the maximum;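 on AC50: LDH activity released into spent culture medium as a marker of cell death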)
Procedure, shortened: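 Cells were thawed and plated for 48 h. Medium was then replaced with serum-free induction medium. Chemicals (8 half-log points, maximum 100 uM, 0.5% DMSO) were added in duplicate for 48 h, after which spent medium was assayed for LDH.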

Measured: AC50

Sequence of Signal transducer and activator of transcription 3 (Homo sapiens) (P40763 whole entry, looked up): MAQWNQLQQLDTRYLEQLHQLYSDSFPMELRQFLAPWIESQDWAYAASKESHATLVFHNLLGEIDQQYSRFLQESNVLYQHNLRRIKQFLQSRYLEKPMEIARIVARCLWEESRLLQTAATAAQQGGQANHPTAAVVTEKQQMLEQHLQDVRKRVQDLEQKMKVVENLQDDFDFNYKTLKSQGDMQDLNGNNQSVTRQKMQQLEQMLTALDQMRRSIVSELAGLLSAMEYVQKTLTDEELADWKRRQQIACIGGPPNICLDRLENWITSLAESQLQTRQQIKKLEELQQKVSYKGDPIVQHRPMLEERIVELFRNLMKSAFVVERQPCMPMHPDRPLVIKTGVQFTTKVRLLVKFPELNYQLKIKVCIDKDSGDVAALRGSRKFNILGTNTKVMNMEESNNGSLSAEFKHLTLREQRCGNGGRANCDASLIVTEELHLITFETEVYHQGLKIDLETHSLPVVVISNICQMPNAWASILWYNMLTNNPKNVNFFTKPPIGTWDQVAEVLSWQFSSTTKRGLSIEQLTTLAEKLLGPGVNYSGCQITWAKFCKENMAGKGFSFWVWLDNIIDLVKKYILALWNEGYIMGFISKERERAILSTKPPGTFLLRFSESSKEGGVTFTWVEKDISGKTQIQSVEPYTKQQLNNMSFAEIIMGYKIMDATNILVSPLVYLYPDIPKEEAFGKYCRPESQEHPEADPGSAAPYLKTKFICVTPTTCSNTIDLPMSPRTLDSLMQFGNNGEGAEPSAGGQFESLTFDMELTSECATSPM
Sequence of Nuclear factor erythroid 2-related factor 2 (Homo sapiens) (Q16236 whole entry, looked up): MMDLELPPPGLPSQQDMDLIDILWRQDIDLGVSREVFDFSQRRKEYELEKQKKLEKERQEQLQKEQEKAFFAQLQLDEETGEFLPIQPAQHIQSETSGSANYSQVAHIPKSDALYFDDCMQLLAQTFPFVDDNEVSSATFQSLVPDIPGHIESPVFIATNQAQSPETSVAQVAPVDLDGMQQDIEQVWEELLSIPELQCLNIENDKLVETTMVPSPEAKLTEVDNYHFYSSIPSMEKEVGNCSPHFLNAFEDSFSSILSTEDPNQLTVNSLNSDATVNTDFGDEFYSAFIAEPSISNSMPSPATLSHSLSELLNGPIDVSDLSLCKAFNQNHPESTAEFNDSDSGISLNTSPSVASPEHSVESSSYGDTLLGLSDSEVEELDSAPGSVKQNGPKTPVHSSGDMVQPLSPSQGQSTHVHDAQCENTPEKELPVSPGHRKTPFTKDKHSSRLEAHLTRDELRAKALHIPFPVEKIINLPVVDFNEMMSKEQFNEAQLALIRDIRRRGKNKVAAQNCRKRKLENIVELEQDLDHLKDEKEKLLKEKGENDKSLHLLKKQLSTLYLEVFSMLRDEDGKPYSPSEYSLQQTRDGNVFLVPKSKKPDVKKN

COC(=O)c1ccccc1S(=O)(=O)NC(=O)Nc1nc(C)nc(OC)n1
inactive: [1] | [2]

CNC(=O)Oc1ccccc1OC(C)C
active: [13] 0.633 µM
not listed: [1]
inactive: all other assays above

CCS(=O)(=O)c1cccnc1S(=O)(=O)NC(=O)Nc1nc(OC)cc(OC)n1
inactive: [1]

CCOC1Oc2ccc(OS(C)(=O)=O)cc2C1(C)C (centres undefined)
active: [3] 71.9 µM | [4] 85.7 µM | [6] 21.4 µM | [7] 73.6 µM | [8] 83.5 µM | [9] 90.8 µM | [12] 89.3 µM | [13] 11.8 µM | [14] 85.4 µM | [16] 83.8 µM
inactive: [5] | [10] | TIMP1, TIMP1 (gene 7076) | [11] | [15]

O=[N+]([O-])/N=C1\NCCN1Cc1ccc(Cl)nc1
active: [3] 50 µM | [4] 34.4 µM | [5] 18.9 µM | [6] 20.1 µM | [7] 50 µM | [8] 31.8 µM | [11] 28.1 µM | [12] 50 µM | [15] 25.5 µM
inactive: [9] | [10] | TIMP1, TIMP1 (gene 7076) | [13] | [14] | [16]
